High-throughput results as filed in PubChem.
Only some compounds are listed: those with a hit (about 5.7% of all), similar ones and a draw of the others.
KB-3-1 tox: kills parental KB-3-1 adenocarcinoma cells | KB-3-1 viability, CellTiter-Glo ATP luminescence, 72 h | Potency, µM (doses to about 46.1 µM), usual class: cytotoxic | 400,000 compounds, 1.4% hits; further: potency means the concentration at half of the fitted maximal effect; nearly all actives have a fitted effect of over 60% in size
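Cells are dispensed, compounds pinned in, plates held at 37 °C for 72 h, then CellTiter-Glo is added and luminescence read after 10 minutes. Cell line: parental KB-3-1 in phenol-red-free DMEM, 10% FBS.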
KB-V1 cytotox: kills drug-selected multidrug resistant KB-V1 cells; Potency, µM (titrated, usually from 46.1 µM), usual class: cytotoxic; KB-V1 MDR cells viability, CellTiter-Glo, 72 h; AID 1347076; 400,000 compounds, 3.4% hits; further: potency means the concentration at half of the fitted maximal effect; nearly all actives have a fitted effect of over 60% in size
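Drug-selected KB-V1 cells, grown in DMEM lacking phenol red with 10% FBS, receive compound titrations; after three days at 37 degrees C, surviving cell ATP is quantified by CellTiter-Glo luminescence and responses normalized and curve-fitted.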
A549 tox: kills or reduces viability of A549 cells in Nrf2 counter-screen; A549 ARE-Fluc cells, CellTiter-Fluor viability, 18-24 h; Potency, µM (top dose mostly 46 µM), for the others: top-dose activity change, negative = cytotoxicity, hits mostly inhibitors; 390,000 compounds, 0.16% hits; further: potency means the concentration at half of the fitted maximal effect
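Cytotoxicity counterscreen: CellTiter-Fluor fluorescence was measured in A549 ARE_Fluc cells after 18-24 h of compound exposure in a concentration series. The subsequent BugLite luminescent read reports ARE-luciferase activity.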
Nrf2 block: inhibitors of Nrf2 signaling; A549 ARE-Fluc reporter, luciferase luminescence, 18-24 h; Potency, µM (doses to about 46 µM), inactives show top-dose activity change, negative = inhibition, actives largely listed as inhibitors; 360,000 compounds, 2.1% hits; AID 504444; further: potency means the concentration at half of the fitted maximal effect; nearly all actives have a fitted effect of over 60% in size
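Quantitative HTS in A549 cells stably bearing an antioxidant response element-firefly luciferase construct. Inhibition of Nrf2-driven transcription was scored by luminescence after 18-24 h of compound exposure at 37 °C.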
PI4K2A block: inhibitors of human PI4K2A; Q9BTU6; purified PI4K2A, ADP-Glo luminescence, 1 h; active compounds read low; activity change, negative = inhibition, % at 76.9 µM; 420,000 compounds, 0.13% hits; in the data active means activity change below about -50%; inconclusive means mostly about -30% to -49%;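 further: -100% = wells without enzyme as full effect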
Target sequence (Q9BTU6 whole entry, looked up): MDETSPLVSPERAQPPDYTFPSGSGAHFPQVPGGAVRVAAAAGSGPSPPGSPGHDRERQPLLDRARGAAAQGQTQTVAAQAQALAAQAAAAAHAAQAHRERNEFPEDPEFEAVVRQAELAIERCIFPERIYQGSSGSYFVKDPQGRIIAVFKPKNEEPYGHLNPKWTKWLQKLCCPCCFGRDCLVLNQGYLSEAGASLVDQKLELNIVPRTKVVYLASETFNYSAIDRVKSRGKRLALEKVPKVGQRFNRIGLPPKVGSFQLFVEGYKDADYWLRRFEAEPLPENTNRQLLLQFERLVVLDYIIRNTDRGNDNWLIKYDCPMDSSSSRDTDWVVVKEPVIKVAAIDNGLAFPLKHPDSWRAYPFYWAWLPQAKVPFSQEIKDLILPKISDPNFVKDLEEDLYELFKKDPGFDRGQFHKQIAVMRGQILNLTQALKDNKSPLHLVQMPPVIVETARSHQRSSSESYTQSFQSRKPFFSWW
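In this quantitative HTS, ADP production by PI4K2A was quantified luminescently after 1 h at ambient temperature; 100 microM adenosine served as plate-quality control.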
Giardia killer: Giardia lamblia killing; Giardia lamblia trophozoite viability; activity change, % at 7.66 µM, hits read low; 340,000 compounds, 0.15% hits; AID 540267; in the data active means activity change below about -80%; inconclusive means between about -30% and that limit;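 further: parasites exposed to compound for two days anaerobically before the ATP read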
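Giardia trophozoites, 100 cells per well, were exposed to compounds for 48 hrs at 37 deg C under anaerobic conditions; viability was then read as ATP content by bioluminescence after 15-30 min at room temperature.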
The depositor's hits bear a star; i = inactive; ? = inconclusive; · = not tested or not shown; [ ] = another dose, or the depositor's remark. Unless noted, the call rests on the fitted dose curve; in most records, active means well fitted curve in the direction sought with a large enough effect; inconclusive means small, poorly fitted or top-dose-only effect, or another doubt; inactive means no such curve, though single readings can be large; an effect the other way counts as inactive or inconclusive. Unless noted, on the % scale 0 is the no-effect control and ±100 the full control effect.

SMILES | KB-3-1 tox | KB-V1 cytotox | A549 tox | Nrf2 block | PI4K2A block | Giardia killer
O=S(=O)(CC1NCc2ccccc21)NCc1ccc(F)cc1 (centres undefined) | · | · | · | · | -5 | ·
N#Cc1c([N+](=O)[O-])cc([N+](=O)[O-])cc1S(=O)(=O)Cc1ccccc1 | 23µM* | ? | -22% | ? | -4 | 17
Cc1cccc(OCCCC(=O)Nc2ccc(Cl)c(S(=O)(=O)N3CCOCC3)c2)c1 | i | i | -10% | ? | 5 | -12
CN(N=O)c1ccc2c(c1)Cc1ccccc1-2 | i | i | · | · | · | ·
CN(Cc1ccccc1)C(=O)CSc1nnc(-c2ccco2)n1-c1ccccc1 | i | 3.7µM* | 12% | 1% | -2 | 11
C[C@H]1[C@@H](OC(=O)Nc2ccccc2C(F)(F)F)CC[C@@]23CCCN2C(=O)CCC[C@@H]13 | · | · | · | · | -5 | ·
Cc1sc2nc(C3CC3)nc(N3CCN(C(=O)c4ccc(F)cc4)CC3)c2c1C | i | i | -10% | ? | 6 | 14
COc1cccc(-c2nnc3sc(CN4CCCCC4)cn23)c1 | 2.6µM* | i | -15% | · | -3 | ·
O=C(c1ccc(Cl)cc1)C(CN1CCCCC1)c1ccccc1 (centres undefined) | 23µM* | 21µM* | 0% | -11% | 30 | 6
COc1ccc(CNC(=O)C(C)N2CCN(S(=O)(=O)c3ccccc3F)CC2)cc1 (centres undefined) | i | 23µM* | -1% | 18% | -3 | -2
Cc1cccc(NC(=O)Cn2nnc(C(=O)NCc3cccs3)c2N)c1C | i | i | 1% | 0% | 2 | 2
CCn1c(SCC(=O)O)nnc1-c1ccc2[nH]c(C)c(C)c2c1 | i | i | -6% | 3% | 0 | -8
Clc1ccc(-c2cc(-c3nnc4sc(Cc5cccs5)nn34)[nH]n2)cc1 | · | · | · | · | -11 | ·
COC(=O)C/C=C/[C@@H](C)[C@H](NC(=O)OCC(Cl)(Cl)Cl)c1ccc(-c2ccccc2)cc1 | · | · | · | · | 2 | ·
Cc1ccc(-n2c(CC#N)n[nH]c2=S)c(C)c1 | i | i | -9% | 2% | 1 | 7
COC(=O)Nc1nc(-c2ccccc2)c(C(=O)c2ccc(Cl)cc2)s1 | 1µM* | 0.58µM* | ? | -13% | -6 | 10
CCOc1ccc(/C=C/c2nc(C#N)c(NCCCOC)o2)cc1 | 5.2µM* | 2.1µM* | -6% | -28% | -7 | 4
CCCCn1c(SCC(=O)NCc2ccccc2)nc2ccc(N3CCOCC3)cc2c1=O | i | ? | -17% | ? | -4 | 1
O=C(Nc1ccc2oc(-c3cccnc3)nc2c1)c1ccc(-c2ccccc2OC(F)(F)F)o1 | i | i | -2% | 0.65µM* | -1 | ·
Cc1ccc(S(=O)(=O)NCc2ccccc2)cc1C(=O)N1CCCCCCC1 | i | 9.2µM* | -12% | -6% | -2 | -3
COc1ccc(Oc2ccc3c(C(F)(F)F)cc(C(F)(F)F)nc3n2)cc1 | i | 16µM* | 6% | -10% | -3 | -12
CC(=O)c1cc(-c2ccccc2)n(CC(=O)NCc2ccc(F)cc2)c1C | · | · | · | · | 0 | ·
CCOC(=O)c1c(Nc2cccc(C)c2)nnc(-c2ccccc2)c1-c1ccccc1 | 16µM* | ? | -16% | 18µM* | 7 | ·
Cc1ccc(CN(C(=O)COc2cccc([N+](=O)[O-])c2)c2ccccn2)o1 | i | i | 2% | ? | 2 | ·
CCOc1ccc(C(C)NC(=O)C2CCN(S(=O)(=O)c3ccc(OC)cc3)CC2)cc1OCC (centres undefined) | i | 21µM* | 0% | 10% | -4 | -1
SMILES | KB-3-1 tox | KB-V1 cytotox | A549 tox | Nrf2 block | PI4K2A block | Giardia killer
CCCc1c(-c2ccc(F)cc2)ncn1CCc1ccccc1OC | ? | ? | · | · | -6 | ·
COC(=O)[C@@]1(Cc2ccc(F)cc2)[C@H]2c3cc(C(=O)N4CCCC4)n(CCc4ccc(OC)c(Br)c4)c3C[C@H]2CN1C(=O)c1ccccc1 | 26µM* | ? | · | · | -1 | ·
CCC(NC(=O)c1cccc(Cn2nc(C)c([N+](=O)[O-])c2C)c1)c1ccc(C(C)C)cc1 (centres undefined) | i | 2.9µM* | -1% | 21% | 2 | 7
Oc1ccc2c(c1)oc1cc(O)ccc12 | i | ? | -6%[1.84 µM] | ? | 9 | 1
O=c1[nH]c(CSc2nc(-c3ccc(F)cc3)cs2)nc2ccccc12 | i | 5.8µM* | 0% | -18% | -5 | 7
O=C(COc1ccccc1-c1ccccc1)N/N=C/c1cccc2ccccc12 | 1.3µM* | 0.92µM* | ? | -9% | 3 | ?
Cc1cc(C)c(S(C)(=O)=O)c(Oc2cccc(Cl)c2)n1 | i | i | -5% | · | -1 | 21
S=C1Cc2ccccc2N1 | 5.8µM* | ? | 16µM* | 12µM* | ? | 3
Cc1cccc(C)c1N/C=C/c1onc(C)c1[N+](=O)[O-] | i | i | 3% | -10% | 3 | 0
COc1ccc(C2=NOC(C(=O)NC3CCCCC3)C2)cc1OC (centres undefined) | i | 16µM* | -1% | -4% | 0 | 13
COc1ccc(CNc2ncnc3nc[nH]c23)cc1OC | i | i | ? | 0% | · | 15
CCCC1CCC2(CCCN2CCOC(=O)Nc2ccc(Br)cc2)CC1 (centres undefined) | · | · | · | · | -1 | ·
CCCCCN(C(=O)CCC(=O)OCC(=O)c1ccc(C(C)CC)cc1)c1c(N)n(CCCC)c(=O)[nH]c1=O (centres undefined) | i | i | ? | 10µM* | -3 | 5
COc1cc2nc(SCC(=O)NCc3ccco3)n(Cc3ccc(Cl)cc3)c(=O)c2cc1OC | 10µM* | ? | ? | ? | -9 | -17
Cc1oc2c(c1C(=O)N1CCC(C)CC1)C(=O)c1ccccc1C2=O | 21µM* | 18µM* | ? | 26µM* | -8 | ?
CCn1c(Cc2ccc(OC)cc2)nc2ccccc21 | i | ? | 5% | ? | -2 | -14
CCOC(=O)CN1N=C(/C=C/c2ccc(C)cc2)CCC1=O | 5.2µM* | 5.8µM* | 2% | · | 3 | -6
Cc1cccc(OCC(=O)Nc2ccc(O)c(-c3nc4ccccc4o3)c2)c1 | i | i | · | · | · | ·
CC(C)CC(NS(=O)(=O)OCC(Cl)(Cl)Cl)c1ccccc1 (centres undefined) | i | 23µM* | ? | ? | 0 | 2
C/C(=N/Nc1cc(-c2ccccc2)nc(-c2ccccc2)n1)c1ccc(O)cc1 | ? | 18µM* | -17% | -26% | 4 | 20
